# Publication PMC8136818, “Evolving origin-of-transfer sequences on staphylococcal conjugative and mobilizable plasmids—who’s mimicking whom?”
# T1: SmpO408 (Staphylococcus aureus M0408)
# T1 chain: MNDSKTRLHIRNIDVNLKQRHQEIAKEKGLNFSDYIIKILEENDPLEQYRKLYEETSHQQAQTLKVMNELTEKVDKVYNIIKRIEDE
# T2: SmpO45 (Staphylococcus aureus plasmid pWBG745, UniProt UPI0001BEA8D3 1-84)
# T2 sequence: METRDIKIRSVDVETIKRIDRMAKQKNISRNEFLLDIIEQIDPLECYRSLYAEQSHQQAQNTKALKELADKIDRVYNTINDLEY
# T3: SmpOUNa (plasmid pC02)
# T3 chain: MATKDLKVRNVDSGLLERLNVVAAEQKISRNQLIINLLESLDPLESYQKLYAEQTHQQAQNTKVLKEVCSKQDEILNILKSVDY
# T4: SmpO49 (Staphylococcus aureus plasmid pWBG749, UniProt UPI0001BEA96A 1-84)
# T4 sequence: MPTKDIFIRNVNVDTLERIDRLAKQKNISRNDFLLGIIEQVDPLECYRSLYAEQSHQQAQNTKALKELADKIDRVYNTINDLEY
# Experiments:
# Details in all cases: protein: recombinant; tags: His6-TEV, cleaved; chain copies: 4
# SmpO408 = target: T1, SmpO408; assay: SPR (ReDCaT); 300 mM NaCl; 10 mM HEPES, 3 mM EDTA, 0.05% Tween 20, NaCl 150 mM (SmpO49 screens), 300 mM (SmpO45, SmpO408, SmpOUNa screens) or 250 mM (Table S4); pH and temperature not stated; protein 1 uM; high values mean tight binding
# Procedure, shortened: (§1)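 Protein with its tag removed was produced in E. coli BL21(DE3)pLysS and purified by nickel-affinity and then size-exclusion chromatography. On a Biacore T200 SA chip with reusable DNA capture, OriT oligonucleotides were captured at 1 μM on Fc2 and a linker alone on Fc1, and protein at 1 μM was injected at 30 μl/min with 60 s contact and 60 s dissociation in 10 mM HEPES, 300 mM NaCl, 3 mM EDTA, 0.05% Tween 20. DNA binding is given as %Rmax.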
# SmpO45 = target: T2, SmpO45; assay: as above
# Procedure, shortened: as §1
# SmpOUNa = target: T3, SmpOUNa; assay: as above
# Procedure, shortened: as §1
# SmpO49 = target: T4, SmpO49; assay: SPR (ReDCaT); 150 mM NaCl; 10 mM HEPES, 3 mM EDTA, 0.05% Tween 20, NaCl 150 mM (SmpO49 screens), 300 mM (SmpO45, SmpO408, SmpOUNa screens) or 250 mM (Table S4); pH and temperature not stated; protein 1 uM; high values mean tight binding
# Procedure, shortened: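 Tag-cleaved protein, expressed in E. coli BL21(DE3)pLysS and purified by nickel-affinity and size-exclusion chromatography, was screened on a Biacore T200 SA chip by reusable DNA capture. OriT oligonucleotides were captured at 1 μM on Fc2, with a control linker on Fc1. Protein at 1 μM was injected at 30 μl/min (60 s contact, 60 s dissociation) in 10 mM HEPES, 150 mM NaCl, 3 mM EDTA, 0.05% Tween 20. DNA binding is reported as %Rmax.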
binder,measurement,setting,value
OT408 For/Rev_14 (dsDNA) DNA 1: GTATCCCTTGAAATGTCTGGCTTCGCCAGA DNA 2: TCTGGCGAAGCCAGACATTTCAAGGGATAC,binding signal,SmpO408,8.57 %Rmax
ossA45-14 (dsDNA) DNA 1: ATTGTGGGGTCACATT DNA 2: AATGTGACCCCACAAT,binding signal,SmpO45,38.9 ± 1.1 %Rmax
OTUNA.4 (dsDNA) DNA 1: TTAATTTTTGTGACCCCCATAAGATAAATG DNA 2: CATTTATCTTATGGGGGTCACAAAAATTAA,binding signal,SmpOUNa,58.4 ± 1.36 %Rmax
ossA45-13 (dsDNA) DNA 1: ATTGTGGGGTCAGTTT DNA 2: AAACTGACCCCACAAT,binding signal,SmpO45,30.8 ± 1.19 %Rmax
ossA49-1 (dsDNA) DNA 1: ATTATGATATCACTAT DNA 2: ATAGTGATATCATAAT,binding signal,SmpO49,26.7 ± 1.94 %Rmax
OT408 For/Rev_7 (dsDNA) DNA 1: GTACAGACACAATATATAGGGGTACATTTT DNA 2: AAAATGTACCCCTATATATTGTGTCTGTAC,binding signal,SmpO408,7.42 %Rmax
ossA49-5 (dsDNA) DNA 1: TTTAAGATATCACTAT DNA 2: ATAGTGATATCTTAAA,binding signal,SmpO49,6.94 ± 0.948 %Rmax
ossA45-15 (dsDNA) DNA 1: ATTGTGGGGTCACTAT DNA 2: ATAGTGACCCCACAAT,binding signal,SmpO45,38.6 ± 1.09 %Rmax
ossA49-12 (dsDNA) DNA 1: TTTATGATATCTCTAT DNA 2: ATAGAGATATCATAAA,binding signal,SmpO49,5.13 ± 0.452 %Rmax
OTUNa For/Rev_11 (dsDNA) DNA 1: TGACCCCCATAAGATAAATGTTTAAAACCC DNA 2: GGGTTTTAAACATTTATCTTATGGGGGTCA,binding signal,SmpOUNa,18.2 ± 1.39 %Rmax
OT408 For/Rev_12 (dsDNA) DNA 1: GGCGCCTAATAAAAACCTCTGTATCCCTTG DNA 2: CAAGGGATACAGAGGTTTTTATTAGGCGCC,binding signal,SmpO408,25.9 %Rmax
ossA49-4 (dsDNA) DNA 1: TTTTTGATATCACTAT DNA 2: ATAGTGATATCAAAAA,binding signal,SmpO49,12.1 ± 1.41 %Rmax
OTUNa For/Rev_8 (dsDNA) DNA 1: TGTCACAAAAGTGTGACAATTTAATTTTTG DNA 2: CAAAAATTAAATTGTCACACTTTTGTGACA,binding signal,SmpOUNa,17 ± 0.439 %Rmax
OTUNa For/Rev_13 (dsDNA) DNA 1: TTTAAAACCCTTGAAATATCTGGCTTCGCC DNA 2: GGCGAAGCCAGATATTTCAAGGGTTTTAAA,binding signal,SmpOUNa,2.14 ± 0.24 %Rmax
OT408 For/Rev_10 (dsDNA) DNA 1: GGGTACAAAACGGTTTTATAGGCGCCTAAT DNA 2: ATTAGGCGCCTATAAAACCGTTTTGTACCC,binding signal,SmpO408,71.2 %Rmax
OT408.5 (dsDNA) DNA 1: CGGTTTTATAGGCGCCTAATAAAAACCTCT DNA 2: AGAGGTTTTTATTAGGCGCCTATAAAACCG,binding signal,SmpO408,109 %Rmax
OT49.12 (dsDNA) DNA 1: GATGATAGCAAATTCCCCTTATGCTCTTAC DNA 2: GTAAGAGCATAAGGGGAATTTGCTATCATC,binding signal,SmpO49,0.431 ± 0.0378 %Rmax
OTUNa For/Rev_18 (dsDNA) DNA 1: GGGTACATATTTCCCTTATGCTCTTACAAA DNA 2: TTTGTAAGAGCATAAGGGAAATATGTACCC,binding signal,SmpOUNa,26.2 ± 1.85 %Rmax
ossA49-2 (dsDNA) DNA 1: TATATGATATCACTAT DNA 2: ATAGTGATATCATATA,binding signal,SmpO49,26.3 ± 1.74 %Rmax
OTUNa For/Rev_17 (dsDNA) DNA 1: TTATAAAATGGGTACATATTTCCCTTATGC DNA 2: GCATAAGGGAAATATGTACCCATTTTATAA,binding signal,SmpOUNa,9.96 ± 0.667 %Rmax
ossA49-16 (dsDNA) DNA 1: TTTATGATATCACTAA DNA 2: TTAGTGATATCATAAA,binding signal,SmpO49,24.8 ± 1.07 %Rmax
ossA49-15 (dsDNA) DNA 1: TTTATGATATCACTTT DNA 2: AAAGTGATATCATAAA,binding signal,SmpO49,26.8 ± 1.07 %Rmax
OT49.4 (dsDNA) DNA 1: GTTTTTATGATATCACTATGAAATGTCCTA DNA 2: TAGGACATTTCATAGTGATATCATAAAAAC,binding signal,SmpO49,17 ± 0.325 %Rmax
